Hits are enriched below; roughly 6.5% of the tested compounds scored in any of these assays.
Giardia kill = kills Giardia lamblia; activity change, % at 7.66 µM, hits read low; Giardia lamblia trophozoite viability; actives 0.15% (n = 340,000); AID 540267; in the data active means activity change below about -80%; inconclusive means between about -30% and that limit;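 further: parasites exposed to compound for two days anaerobically before the ATP read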
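ATP-content bioluminescence gauges trophozoite survival. Cells (100/well) receive compound and incubate anaerobically for 48 hrs at 37 deg C; detection reagent follows for 15-30 min at room temperature.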
HT1080 IDH1KD tx = toxicity to HT-1080 IDH1 knockdown cells (counter line). HT-1080 IDH1 knockdown viability, ATP luminescence, 48 h. Potency, µM (series often up to 46.1 µM), most hits filed as cytotoxic. actives 2% (n = 360,000). AID 686971
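IDH1KD HT-1080 cells, 750/well, RPMI + 5% FBS; compound pinned after 2 h settling; 48 h, 37 °C; CellTiter-Glo luminescence; % activity normalised to DMSO and no-cell wells; curves fitted, classed by r2 and efficacy.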
TGFb SMAD3 inh = inhibitors of TGF-b signaling; HepG2 CAGA-GFP TGF-b/SMAD3 reporter, GFP fluorescence, 18 h; TGF-beta stimulated, 500 pg/mL final; Potency, µM (doses to about 46.1 µM), most hits filed as inhibitors; actives 1.2% (n = 410,000); AID 588855; further: nearly all actives have a fitted effect of over 65% in size
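First, reporter cells (HEPG2 CAGA-GFP) rested 2 h at 37 degrees C. Next, compounds were pinned in and TGF-beta added to 500 pg/mL final. After 18 h, GFP was imaged per cell and summed per well.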
HT1080NT lethal = kills 2HG-producing HT-1080-NT fibrosarcoma cells; Potency, µM (series often up to 46.1 µM), actives largely listed as cytotoxic; HT-1080-NT fibrosarcoma viability, CellTiter-Glo ATP luminescence, 48 h; actives 1.6% (n = 360,000);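 further: NT is the 2HG producing partner of a matched IDH1 knockdown line; nearly all actives have a fitted effect of over 55% in size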
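HT-1080-NT; 750 cells/well; 5% FBS RPMI; 48 h compound, 37 degrees C; CellTiter-Glo luminescence; curve fitting and curve-class assignment.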
HepG2 tox = kills HepG2 cells in TGF-b inhibitor counter-screen. HepG2 CAGA-GFP viability, ATP luminescence, 18 h. Potency, µM (series often up to 46.1 µM), actives largely listed as cytotoxic. actives 0.76% (n = 410,000). AID 588856
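CellTiter-Glo luminescence gave cytotoxicity after 18 hours at 37 degrees C. The cells were HepG2 CAGA-GFP in 1% FBS DMEM, stimulated with 500 pg/mL TGF-beta after compound addition. %Activity was normalised to no-cell wells (complete cell-killing) and DMSO (no toxicity), and curves were fitted and classified.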
IL-1B inflam inh = inhibitors of inflammasome signaling (IL-1 beta secretion). THP-1 LPS/ATP IL-1B secretion, AlphaLISA, 16 h; hits give low values. activity change, % at 57.5 µM. actives 4.7% (n = 360,000); in the data active means activity change below about -50%; inconclusive means mostly about -30% to -49%
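THP-1 cells pretreated 1 hr with compounds (up to 57.5 uM final), then stimulated with LPS (250 ng/mL final) plus ATP (1.25 mM final); secreted IL-1B measured by AlphaLISA after 16 hr, decreased signal indicating inhibition.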
Each line names hits and unclear results; the compound was inactive in the other large screens. Unless noted, the call rests on the fitted dose curve; in most records, active means well fitted curve in the direction sought with a large enough effect; inconclusive means small, poorly fitted or top-dose-only effect, or another doubt; inactive means no such curve, though single readings can be large; an effect the other way counts as inactive or inconclusive.

COc1ccc(CCNC(=O)c2ccc3c(c2)N(Cc2ccc(F)cc2)CCS3)c(OC)c1	IL-1B inflam inh -55
Nc1cccc(-c2nc3ccccc3s2)c1	none
S=C(NCc1ccco1)N/N=C/c1ccc(Cl)cc1	TGFb SMAD3 inh 12.6µM, IL-1B inflam inh inconclusive
Oc1ccc(CN2CCc3ccccc3C2)c2cccnc12	HT1080 IDH1KD tx 13µM, TGFb SMAD3 inh inconclusive, HT1080NT lethal 11.6µM
Nc1ncccc1OCc1cccc(C(F)(F)F)c1	IL-1B inflam inh -51
CS(=O)(=O)c1nc(S(=O)(=O)c2ccc(Cl)cc2)c(NCCCN2CCOCC2)s1	none
Cc1ccc(NC(=O)CSc2ncnc3ccccc23)cc1S(=O)(=O)N1CCCCCC1	TGFb SMAD3 inh inconclusive, IL-1B inflam inh -90
Cc1ccc(-n2nc3c(N4CCC(C(=O)NC(C)c5ccccc5)CC4)nnc(C)c3c2C)cc1 (configuration not stated)	TGFb SMAD3 inh 8.9µM, HepG2 tox 11µM (no result: Giardia kill, HT1080 IDH1KD tx, HT1080NT lethal, IL-1B inflam inh)
CCCCN(CC)CCCNC(=S)Nc1ccc2nc(N3CCN(CC)CC3)cc(C)c2c1	HT1080 IDH1KD tx inconclusive, HT1080NT lethal 16.4µM, IL-1B inflam inh inconclusive
COc1ccc(CCn2c(C)cc(C(=O)CSc3nc(N)cc(=O)[nH]3)c2C)cc1	HT1080NT lethal inconclusive
COc1ccc(C(=O)Nc2cccc(-c3cc4ccccc4oc3=O)c2)cc1[N+](=O)[O-]	HT1080 IDH1KD tx inconclusive, TGFb SMAD3 inh inconclusive, HT1080NT lethal 16µM
O=C(Oc1ccccc1C(=O)Nc1ccccc1)c1ccccc1Br	HT1080 IDH1KD tx 7.31µM, HT1080NT lethal inconclusive, IL-1B inflam inh inconclusive
O=C(NCc1cccnc1)[C@@H]1CC=C[C@@H]2CCN(Cc3ccc(Cl)c(Cl)c3)C(=O)[C@@H]21	TGFb SMAD3 inh 11.2µM
O=C(NC1CCCCC1)C(c1cccs1)N(C(=O)C(F)(F)F)c1ccccc1 (configuration not stated)	none
COc1ccc(CNc2nc3ccccc3n2CCN2CCOCC2)cc1	none
COc1ccc(C2=NN(C(=O)CN3CCCC3)C(c3ccc(OC)cc3)C2)cc1 (configuration not stated)	IL-1B inflam inh -62
CC(=O)Nc1ccc(NC(=O)c2cccc(-c3cc4ccccc4oc3=O)c2)cc1	none
Cc1cc(Cl)ccc1C(=O)C1CCCN(C(=O)c2cc(C(C)C)no2)C1 (configuration not stated)	none
CC1CCN(C(=O)CN2c3ccc(C(C)C)cc3-c3ccccc3S2(=O)=O)CC1	none (no result: Giardia kill, HT1080 IDH1KD tx, HT1080NT lethal, IL-1B inflam inh)
Cc1oc(-c2cccs2)nc1CN1CCC(CO)(CCOc2ccccc2)CC1	IL-1B inflam inh -83
Cc1cccc(NCc2ccc(Br)cc2)n1	IL-1B inflam inh -62
COc1ccc(/C=C/c2ccc3ccccc3[n+]2C)cc1OC	none
CC1(C(=O)NCc2ccccc2)Cc2c(-c3cccc(C(N)=O)c3)ccnc2O1 (configuration not stated)	HT1080 IDH1KD tx inconclusive, HT1080NT lethal inconclusive (no result: Giardia kill)
O=C(CSc1nc2ccccc2o1)N1N=C(c2cccs2)CC1c1ccc(F)cc1 (configuration not stated)	none
CC1C(=O)N(Cc2cn(CC3CCCCC3)nn2)CCS(=O)(=O)N1Cc1ccc(-c2ccc(Cl)cc2)cc1 (configuration not stated)	HT1080 IDH1KD tx 16µM, TGFb SMAD3 inh inconclusive, HT1080NT lethal inconclusive (no result: Giardia kill)
Cc1cc(=O)[nH]c(SCC(=O)NCCOc2ccccc2)n1	none
Cc1nn(Cc2ccc(Cl)cc2Cl)c(C)c1NC(=O)NC12CC3CC(CC(C3)C1)C2	HT1080 IDH1KD tx 18µM
CN(C(=O)CSc1cc(C(=O)c2nccn2C)c2ccccc2n1)c1ccccc1	TGFb SMAD3 inh 14µM, IL-1B inflam inh -56
NC(=O)c1c(NC(=O)c2ccc([N+](=O)[O-])o2)sc2c1CCCC2	Giardia kill -91.3, HT1080 IDH1KD tx inconclusive, TGFb SMAD3 inh inconclusive, HT1080NT lethal inconclusive (no result: IL-1B inflam inh)
Cc1ccc(/C=C/C(=O)c2ccc(C)cc2)cc1	IL-1B inflam inh inconclusive
CC(=O)c1ccc(O)c(CC=C(C)C)c1O	none
C=CCn1c(=O)c2c3c(sc2n2c(Nc4ccc(OC)cc4)nnc12)CCCC3	TGFb SMAD3 inh inconclusive, IL-1B inflam inh -71
N#Cc1ccc2[nH]cc(C3c4cc(F)ccc4C=C(c4ccsc4)N3c3ccc(C#CCCO)cc3)c2c1 (configuration not stated)	HT1080 IDH1KD tx 15µM, HT1080NT lethal inconclusive, IL-1B inflam inh inconclusive (no result: Giardia kill, TGFb SMAD3 inh, HepG2 tox)
CCc1ccccc1NC(=O)CN(C)C(=O)COC(=O)c1ccccc1Cl	none
Nc1ncnc2c(C3OC(CO)C(O)C3O)c[nH]c12 (configuration not stated)	HT1080 IDH1KD tx 0.15µM, HT1080NT lethal 0.23µM, HepG2 tox 3.2µM, IL-1B inflam inh -104
COC(=O)c1ccccc1NC(=O)N1CCN(S(C)(=O)=O)CC1	none
O=C(Nc1cccc(Cl)c1)NC1CCCCC1	none
CCOC(=O)N1CCN(C(=O)COc2cccc3c2CCN(Cc2ccccc2C)C3=O)CC1	none
NCCNc1ccc(C(=O)N2c3ccccc3Sc3ccccc32)cc1[N+](=O)[O-]	HT1080 IDH1KD tx 16µM, HT1080NT lethal inconclusive, IL-1B inflam inh -92
C=CCSc1nnc(CCCCCN2C(=O)c3cccc4cccc(c34)C2=O)o1	TGFb SMAD3 inh inconclusive
O=C1NC(c2cccc(OCc3ccccc3)c2)Nc2ccccc21 (configuration not stated)	HT1080 IDH1KD tx 0.58µM, TGFb SMAD3 inh inconclusive, HT1080NT lethal inconclusive
CC(C)C[C@H]1CN(CCCC[C@H]2CNC(=O)C(=O)N2CCc2ccccc2)C(=O)C(=O)N1CC1CCCCC1	none (no result: Giardia kill, TGFb SMAD3 inh, HepG2 tox)
O=C(CSc1nnc(-c2ccc(F)cc2)c2ccccc12)Nc1c(F)cccc1F	TGFb SMAD3 inh inconclusive
CCNc1nc(Oc2ccc(C#N)cc2)cc(C(F)(F)F)n1	IL-1B inflam inh -57.5
O=C(Cn1nc(-c2ccccc2)c2ccccc2c1=O)Nc1ccc(O)cc1	none
Cc1cc(N2CCOCC2)nc(SCc2c(Cl)cccc2Cl)n1	TGFb SMAD3 inh 11.2µM
